GCN5L2 inh = inhibitors of human GCN5L2 histone acetyltransferase; GCN5L2 HAT assay, ThioGlo1 CoA-SH fluorescence; Potency, µM (series often up to 58.9 µM), for the others: at the highest dose activity change, negative = inhibition, usual class: inhibitors; 390,000 tested, 0.21% active; AID 504327; further: potency means the concentration at half of the fitted maximal effect
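Free CoA generated was detected with ThioGlo1 (50uM) fluorescence at Ex340nm/Em540nm, read immediately and after 20 min at room temperature. Enzyme, 20 nM in HEPES pH 7.5 buffer, saw compounds 15 min before adding 75uM H3(1-25) peptide and 70uM acetyl-CoA.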
VDR inh = vitamin D3 receptor (human) inhibition. VDR-SRC2-3 peptide fluorescence polarization, 2 h. P11473. Potency, µM, for the others: max response, negative = inhibition, usual class: inhibitors. 400,000 tested, 0.93% active; further: potency means the concentration at half of the fitted maximal effect
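Inhibition of the VDR/SRC2-3 peptide interaction is quantified by fluorescence polarization. Compounds (23 nl, pintool) incubate with the reagents for 2 hours at ambient room temperature.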
GLS inhibitor = inhibitors of human glutaminase (GLS) | O94925 | Potency, µM (titrated, usually from 45.5 µM), inactives show top-dose activity change, negative = inhibition, actives largely listed as inhibitors | GLS enzymatic activity, qHTS titration | 410,000 tested, 0.21% active; further: potency means the concentration at half of the fitted maximal effect
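hKGA; 45 mM KH2PO4 pH 8.2 + 0.02% Tween-20; cpd via pin tool; 1 mM Gln soln; GluOx/HRP/Amplex Red; RT 30 min; fluor. t0 & final.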
PLK1 PBD inh = PLK1 (human) polo-box domain binding inhibition; P53350; Plk1 PBD binding of FITC phosphopeptide, fluorescence polarization; Potency, µM, for inactives: max response, negative = inhibition, most hits filed as inhibitors; 360,000 tested, 2.8% active; further: potency means the concentration at half of the fitted maximal effect; series mostly up to about 57 µM; nearly all actives have a fitted effect of over 65% in size
PI4K2A block = blocks human PI4K2A kinase activity. Q9BTU6. purified PI4K2A, ADP-Glo luminescence, 1 h; stronger effect = lower value. activity change, negative = inhibition, % at 76.9 µM. 420,000 tested, 0.13% active. AID 1346378; in the data active means activity change below about -50%; inconclusive means mostly about -30% to -49%;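 further: -100% = wells without enzyme as full effect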
Target sequence (Q9BTU6 whole entry, looked up): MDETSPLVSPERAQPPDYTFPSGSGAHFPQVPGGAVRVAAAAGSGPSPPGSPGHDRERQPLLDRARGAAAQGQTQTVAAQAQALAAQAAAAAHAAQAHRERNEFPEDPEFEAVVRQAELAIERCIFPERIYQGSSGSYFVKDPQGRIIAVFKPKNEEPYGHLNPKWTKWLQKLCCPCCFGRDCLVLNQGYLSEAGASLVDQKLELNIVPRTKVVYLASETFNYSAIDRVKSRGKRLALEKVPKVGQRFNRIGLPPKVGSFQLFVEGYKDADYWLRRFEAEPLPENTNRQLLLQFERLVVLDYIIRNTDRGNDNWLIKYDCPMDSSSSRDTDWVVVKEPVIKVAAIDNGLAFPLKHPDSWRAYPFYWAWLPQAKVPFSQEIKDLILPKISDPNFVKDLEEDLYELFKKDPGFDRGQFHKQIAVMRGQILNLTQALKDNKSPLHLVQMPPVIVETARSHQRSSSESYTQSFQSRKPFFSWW
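Compounds are screened against recombinant PI4K2A using PI as substrate and ATP, the latter dispensed at 300 microM. Reactions run one hour at ambient temperature before ADP-Glo detection; full inhibition defined by wells lacking enzyme.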
Numbers without * were called inactive; ? = inconclusive; . = no result shown; ! = a repeat was not active. An excerpt weighted towards active compounds, which were near 3.1% of everything screened. Unless noted, the call rests on the fitted dose curve; in most records, active means well fitted curve in the direction sought with a large enough effect; inconclusive means small, poorly fitted or top-dose-only effect, or another doubt; inactive means no such curve, though single readings can be large; an effect the other way counts as inactive or inconclusive. Unless noted, on the % scale 0 is the no-effect control and ±100 the full control effect.

SMILES	GCN5L2 inh	VDR inh	GLS inhibitor	PLK1 PBD inh	PI4K2A block
O=C(Nc1nc2cc3c(cc2s1)OCCO3)c1ccc(N2C(=O)CCC2=O)cc1	-19.3%	-25.6%	-16.0%	-4.4%	4.0
COc1ccc(N2CCN(CC(=O)c3ccccc3)CC2)cc1	-4.7%	-1.1%	?	?	-20.6
Cc1cc(C)c2[nH]c(=O)c(CN(Cc3ccco3)C(=O)c3cccs3)cc2c1	19.1%	.	.	.	.
O=C(c1cc(-c2ccc(O)cc2)on1)N1CCN(c2ccccc2)CC1	-22.8%	0.4%	14.0%	33.6µM*	-2.1
FC(F)(F)Oc1ccc(NC(=S)NCCCN2CCOCC2)cc1	-4.9%	-7.4%	0.7%	11.9µM*	-3.3
O=C(Nc1ccc2c(c1)CCCN2C(=O)c1ccccc1)c1ccccc1Br	-9.2%	3.4%	-2.5%	-5.1%	-4.3
COc1ccc(C(=O)Nc2ccc(NC(=O)c3cccs3)cc2)cc1Cl	-1.0%	?	-14.5%	3.77µM*	-0.7
COC(=O)c1c(C)n(-c2ccccc2)c2ccc(O)cc12	-8.6%	-13.1%	12.0%	1.1%	-3.4
CC1CCCN(S(=O)(=O)c2ccc3c(c2)CCN3C(=O)C2CCC2)C1 (centres undefined)	-2.2%	7.1%	5.6%	1.9%	-5.2
Clc1ccccc1-c1ccc2ncnc(NC3CCNCC3)c2c1	-7.7%	-4.7%	.	.	.
CC(=O)N1N=C2/C(=C/c3ccccc3)CCCC2C1c1ccccc1 (centres undefined)	-4.8%	70.8µM*	-23.3%	26.7µM*	-16.1
CC1=NN(c2ccc(C)cc2)C(=O)/C1=C/c1ccc(-c2cc([N+](=O)[O-])ccc2O)o1	-17.4%	-6.1%	-11.2%	?	-27.8
COc1ccc(NC(=O)c2c[nH]n3c(=O)cc(C4CCN(C(=O)OC(C)(C)C)CC4)nc23)cc1Cl	-11.3%	-8.7%	-10.3%	23.8µM*	-1.9
COc1ccc(CNC(=O)c2nn(C)c3c2CS(=O)(=O)c2ccccc2-3)cc1	1.6%	79.4µM*!	-1.2%	1.8%	4.6
C=C1c2cccc(O)c2C(O)=C2C(=O)[C@@]3(O)C(O)=C(C(N)=O)C(=O)[C@@H](N(C)C)[C@@H]3[C@@H](O)[C@H]12	3.55µM*	?	?	.	.
CN(CCCOC(=O)c1occ2ccccc12)C1CN(Cc2cn(Cc3ccccc3Cl)nn2)S(=O)(=O)C1 (centres undefined)	.	.	.	.	0.1
CCOC(=O)CC[C@@H]1CC[C@]2(CCCN(Cc3ccc(Cl)cc3)C2)O1	.	.	.	.	1.3
O=C(NC(=S)Nc1ccc(N2CCOCC2)c(Cl)c1)C(c1ccccc1)c1ccccc1	-11.0%	-16.5%	-7.8%	26.7µM*	1.2
COc1ccc(S(=O)(=O)NCc2ccc(C(=O)NCCCN3CC(C)CC(C)C3)cc2)cc1 (centres undefined)	2.5%	-12.1%	-5.0%	26.7µM*	11.0
CC1=NN(c2ccc(C)cc2C)C(=O)C1C(c1cccc(O)c1)C1C(=O)N(c2ccc(C)cc2C)N=C1C (centres undefined)	27.3%	?	?	26.7µM*	-7.5
CCN(CC)C(=O)CC[C@H]1CC[C@]2(CCCN(Cc3ccc(OC)cc3)C2)O1	.	.	.	.	0.5
C=CCN(Cc1ccc2c(c1)OCO2)C(C#CCCCC)C(C)C (centres undefined)	.	.	.	.	1.7
CC(C)NC(=S)NNc1ncnc2sc3c(c12)CC(C)(C)OC3	.	-5.4%	17.0%	-14.5%	-4.8
CCC1(C)Cc2c(C#N)c(SC)nc(N3CCOCC3)c2CO1 (centres undefined)	.	7.0%	3.3%	2.6%	3.6
COc1ccc(N(CC(=O)N/N=C/c2ccc(F)cc2)S(=O)(=O)c2ccccc2)cc1	-8.2%	8.1%	-4.5%	9.9%	2.5
SMILES	GCN5L2 inh	VDR inh	GLS inhibitor	PLK1 PBD inh	PI4K2A block
C/C(=N\NC(=O)c1ccncc1)c1cccnc1	-7.2%	7.8%	16.6%	-2.4%	0.5
Cc1cccc(C(=O)O/N=C(\N)c2ccccn2)c1	1.5%	5.7%	1.4%	1.8%	?
O=C(CCc1ccccc1)N[C@H]1[C@@H](OC(=O)c2cccnc2)CCC[C@@]12C(=O)N(Cc1ccccc1)c1ccccc12	.	.	.	.	-1.7
CCOC(=O)C1=C(N)Oc2cc(O)ccc2C1c1ccc(C)cc1 (centres undefined)	-4.5%	-2.1%	-9.4%	-2.2%	0.6
CC1CCN(S(=O)(=O)c2ccc3c(c2)CCN3C(=O)C2CCC2)CC1	0.7%	-15.6%	26.8%	23.8µM*	-5.5
CNc1ncncc1-c1ccccc1C	-0.1%	70.8µM*	.	.	.
COc1ccc(S(=O)(=O)Nc2ccccc2C(=O)NCc2ccco2)cc1	-6.6%	16.5%	17.1%	10.6µM*	-7.3
COc1ccccc1CNC(=O)CCNS(=O)(=O)c1ccc2[nH]c(=O)oc2c1	2.5%	-16.5%	1.5%	33.6µM*	-4.3
O=C(CN1C(=O)C2(OCCCO2)c2ccccc21)NCc1ccc2ccccc2c1	.	.	.	.	-3.4
COc1ccc(-n2cc(C(=O)N(C)c3cc(C)ccc3OC)c3ccccc3c2=O)cc1	-8.0%	-5.4%	-6.2%	.	-5.4
COc1ccc2c(CC(=O)OCC(=O)Nc3ccc4c(c3)OCO4)coc2c1	0.6%	17.8µM*	-3.4%	16.8µM*	-3.1
CCOC(=O)c1ccc(-n2c(=S)sc3c(=O)[nH]c(C)nc32)cc1	-29.4%	50.1µM*	-17.9%	5.32µM*	-5.7
CCOc1ccccc1N1CC(C(=O)N2CCN(Cc3ccc(C#N)cc3)CC2)CC1=O (centres undefined)	-3.9%	12.0%	-11.1%	2.7%	7.1
N/C(=N\OC(=O)Cc1ccccc1)c1ccccn1	0.9%	-5.3%	?	11.9µM*	8.7
COc1cc(NC(=O)Cn2c(-c3ccccc3)cc(C(C)=O)c2C)cc(OC)c1	-1.5%	12.3%	-10.7%	.	-0.2
CCc1cccc(NS(=O)(=O)c2ccc(-n3cccn3)cc2)c1	-9.1%	-18.8%	-14.6%	29.9µM*	6.8
CCc1ccc(/C=C2/C(=O)N(CC)C(=S)N2C)s1	-5.0%	-21.1%	-13.3%	23.8µM*	-0.6
O=C(Nc1ccc(F)cc1)OCc1cn(Cc2ccc(F)cc2F)nn1	.	.	.	.	2.8
CCn1c(SCc2ccc(Cl)cc2)nnc1-c1ccccc1	1.3%	-18.9%	0.0%	26.7µM*	6.6
Cc1cc(C)c(NC(=S)NCCCSC2CCCCC2)c(C)c1	-13.1%	-2.2%	-7.9%	23.8µM*	-10.8
COc1ccc(S(=O)(=O)N2CCN(C(=O)C3COc4ccccc4O3)CC2)cc1 (centres undefined)	?	3.6%	?	10.6µM*	-7.6
COc1cccc(CNS(=O)(=O)c2ccccc2Br)c1OC	.	?	23.3%	18.9µM*	0.9
COc1ccc(C2C(C(=O)Nc3ccc(F)cc3F)CCC(=O)N2c2ccc(OC)cc2)cc1 (centres undefined)	.	.	.	.	-3.2
CCOC(=O)C1=C(C)N=c2s/c(=C/c3ccc(OCC(=O)O)cc3)c(=O)n2C1c1ccc(F)cc1 (centres undefined)	-21.2%	70.8µM*	-9.9%	?	-13.3
O=S1(=O)CC(O)C(O)CS1 (centres undefined)	.	.	3.8%	10.6µM*	1.4
CC1(C)Cc2c(C#N)c(SCC(=O)c3ccccc3)nc(N3CCOCC3)c2CS1	-7.4%	-12.0%	12.3%	29.9µM*	-0.8
